# Reference: PubChem BioAssay (NCI)
# Where “and” joins values, the source holds several entries; their conditions need not be identical. Equal entries are not always repeated. About 83,000 compounds went through this panel and 20% of them were active in at least one assay; those are over-represented in the sample as a whole.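 Compound tested at a single concentration for 48 hours in 96-well plates; a percent growth value below 10 was scored as active.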 Calls of active or inactive are those of the source.
# Tests used:
# HL-60(TB) leukemia = test: NCI-60 one-dose screen, 48 h (100 = growth as untreated, 0 = no growth, -100 = all killed); details: 10 µM unless noted
# MDA-MB-468 breast = test: as above; details: 10 µM unless noted
Structure (SMILES),growth (HL-60(TB) leukemia),growth (MDA-MB-468 breast)
COc1c(B(O)O)cc(F)cc1-c1nc2ccc3[nH]ncc3c2c2c1COCC2,22.5% (inactive),
CC1(C)N=C(N)N=C(N)N1c1ccc(CCC(=O)Nc2ccc(S(=O)(=O)F)cc2)cc1,,46.3% (inactive)
CC1=C(CN)C2=C(C)C3(CC3)[C@@](C)(O)C(=O)C2=C1,,73.2% (inactive)
CC(C)=CCc1c(O)c(C(=O)CC(C)C)c(O)c2c(-c3ccccc3)cc(=O)oc12,,23.1% (inactive)
O=[N+]([O-])c1ccc(Br)c([N+](=O)[O-])c1,,34% (inactive)
CCCCn1cc(C(=O)/C(C#N)=C/c2cc3ccccc3nc2Cl)c2cc(OC)ccc21,,104% (inactive)
O=C(NC(Cl)=C(Cl)Cl)P(=O)(c1ccccc1)c1ccccc1,,101% (inactive)
COC(=O)[C@@H](C)C[C@H](Cc1ccc(F)cc1)NC(=O)c1csc([C@@H](C[C@H](C(C)C)N(C)C(=O)[C@@H](NC(=O)[C@H]2CCCCN2C)C2CC2)OC(C)=O)n1,,22.5% (inactive)
C/C=C(/C)C(=O)O[C@H]1CC[C@@]2(C)[C@@H]3CC[C@H]4[C@]5(O)C[C@H](O)[C@@]6(O)[C@@H](CN7C[C@@H](C)CC[C@H]7[C@@]6(C)O)[C@]5(O)C[C@@]42O[C@@]13O,,106% (inactive)
C#Cc1ccc2c(c1)C(c1ccccc1F)=NCC(=O)N2C,,26% (inactive)
CN(C)C(=S)SSC(=S)N(C)C,,96.6% (inactive) and 108% (inactive)
O=C(CBr)OCCOC(=O)CBr,,32.8% (inactive)
CCOC(=O)[C@@H](C)C[C@H](Cc1ccccc1)NC(=O)c1nc([C@@H](C[C@H](C(C)C)N(C)C(=O)[C@@H](NC(=O)[C@H]2CCCCN2C)C(C)C)OC(C)=O)sc1CCOCc1ccccc1,,-48.6% (active)
CN(C)[C@@H]1C(=O)C(C(N)=O)=C(O)[C@@]2(O)C(=O)C3=C(O)c4c(O)ccc(Cl)c4[C@@](C)(O)[C@H]3C[C@@H]12,,105% (inactive) and 101% (inactive)
CC(C)CCC1C(=O)NC(=O)NC1=O,,114% (inactive)
CCCCCCC(=O)NC1=C(N2CC2)C(=O)C(NC(=O)CCCCCC)=C(N2CC2)C1=O,,23.2% (inactive)
Cc1cc(N=Nc2ccccc2C)ccc1N,,64.5% (inactive)
ClCc1ccc(Cl)c(Cl)c1,,90.7% (inactive)

Structure (SMILES),growth (HL-60(TB) leukemia),growth (MDA-MB-468 breast)
O=CN1N=C(c2ccccc2)CC1c1sc(N(CCCl)CCCl)nc1Cl (stereo not given),,94% (inactive)
O=C1NC(=O)C(Cc2ccccc2)(Cc2ccccc2)C(=O)N1,,113% (inactive)
CC1CN1CCCCN1CC1C (stereo not given),,101% (inactive)
CN(CCCl)c1ccc(/C=C/C2=[N+](C)c3ccccc3C2(C)C)cc1,,-1.54% (active)
CCCC(C)C1(CC)C(=O)NC(=O)N(C)C1=O (stereo not given),,94.2% (inactive)
Nc1ccc2c(c1)Cc1cc(N)ccc1-2,,67.3% (inactive)
C[C@]12CC[C@@H]3c4ccc(OC(=O)Cc5ccc(N(CCCl)CCCl)cc5)cc4CC[C@H]3[C@@H]1CC[C@@H]2OC(=O)Cc1ccc(N(CCCl)CCCl)cc1,,104% (inactive)
C=CCCCN=C=S,,33.9% (inactive)
CO[C@H]1[C@H](O[C@@H]2C[C@@H]3C/C=C/C(=O)O[C@@H](CO)C[C@H](O)[C@@H]4C[C@H](C)[C@H](C/C=C\C=C\[C@H](C)C[C@H](C2)O3)O4)O[C@@H](C)[C@H](O)[C@H]1O,,-4.8% (active)
Cn1cc(-c2csc(-c3cn(CCCCN4CCCCC4)c4ccc(F)cc34)n2)c2cccnc21,,93.3% (inactive)
C[C@]12CC[C@H]3[C@@H](CC4SC(N)=NC45C/C(=N/NC(N)=O)CC[C@]35C)[C@@H]1CCC2=O (stereo not given in full),,-46.2% (active)
CC1(C)N=C(N)N=C(N)N1c1ccc(CCC(=O)Nc2cccc(S(=O)(=O)F)c2)cc1,,28% (inactive)
CC1(C)N=C(N)N=C(N)N1c1ccc(OCCCNC(=O)Nc2ccc(S(=O)(=O)F)cc2)c(Cl)c1,,14.6% (inactive)
Clc1ccc(CSC(Cn2ccnc2)c2ccc(Cl)cc2Cl)cc1 (stereo not given),,-2.39% (active)
C[CH2][Hg][S]c1ccccc1C(=O)O,,-86.6% (active)
CC[C@H](C)[C@H](NC(=O)[C@H]1CCCCN1C)C(=O)N(C)[C@H](C[C@@H](OC(C)=O)c1nc(C(=O)NC23C4C5C2C2C3C4C52C(=O)OC)cs1)C(C)C (stereo not given in full),,-2.75% (active)
O=C1C(=O)c2ccccc2-c2ccccc21,,-85.6% (active)
